Sampled rows, rich in hits. Any-hit rate of the full collection: about 5.5%.
RORgamma inh: qHTS for inhibitors of ROR gamma transcriptional activity. hit rate 5.4% among 310,000. Drosophila S2 Gal4-RORgamma UAS-luciferase reporter, 20 h. Potency, µM (series often up to 53.6 µM), for the others: at the highest dose activity change, negative = inhibition, most hits filed as inhibitors. Nuclear receptor ROR-gamma (Mus musculus), P51450. AID 2551, 2010; also: % is scaled to controls: 0 for no effect and ±100 for the full control effect; nearly all actives have a fitted effect of over 60% in size
Target sequence (P51450 whole entry, looked up, the tested form may be a part): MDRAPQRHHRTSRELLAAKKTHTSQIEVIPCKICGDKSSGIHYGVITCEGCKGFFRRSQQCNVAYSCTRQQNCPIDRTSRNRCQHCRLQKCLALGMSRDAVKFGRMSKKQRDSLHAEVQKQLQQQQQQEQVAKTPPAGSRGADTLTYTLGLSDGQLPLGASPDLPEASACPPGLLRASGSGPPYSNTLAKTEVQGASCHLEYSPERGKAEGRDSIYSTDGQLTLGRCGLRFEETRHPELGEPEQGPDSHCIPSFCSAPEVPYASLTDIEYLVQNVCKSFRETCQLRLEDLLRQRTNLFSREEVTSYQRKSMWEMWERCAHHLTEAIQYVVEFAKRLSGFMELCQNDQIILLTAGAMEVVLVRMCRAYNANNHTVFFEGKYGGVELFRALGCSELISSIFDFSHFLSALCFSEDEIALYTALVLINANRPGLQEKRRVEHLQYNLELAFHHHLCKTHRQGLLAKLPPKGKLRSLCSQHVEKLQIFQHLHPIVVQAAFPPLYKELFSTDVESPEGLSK
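Stably transfected Drosophila Schneider cells are the test system, with ROR gamma fused to Gal4 and luciferase under UAS control; luminescence is read after 20 hr of 700 uM copper sulfate induction at ambient temperature.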
Chronic BCR inh: qHTS Assay to Find Inhibitors of Chronic Active B-Cell Receptor Signaling; hit rate 0.05% among 340,000; AID 493014, 2011; ABC-DLBCL IkBa-CBG/CBR reporter, luminescence ratio, 4 h; Potency, µM (highest dose often 46.1 µM), for inactives: at the top dose activity change, negative = inhibition, usual class: inhibitors; active = well fitted inhibition curve with a large enough effect in the signal ratio, with a control signal flat, not every such curve was filed as active; inconclusive = small, poorly fitted or top-dose-only effect, or effect the other way, or a change in a side signal; the % refers to the signal ratio;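 also: plate controls were basal doxycycline-induced cells for no effect and cells given 10 µM MG132 for full effect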
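TMD8 human ABC-DLBCL cells with doxycycline-inducible IκBα–green luciferase fusion and unfused red luciferase, in 0.5% FBS medium; compounds up to 46 uM, 4 h at 37C. Green/red luminescence ratio, filter-overlap corrected, fitted to concentration-response curves.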
Gal4-VP16 FLuc: VP16 counterscreen qHTS for inhibitors of ROR gamma transcriptional activity; Drosophila S2 Gal4-VP16 UAS-luciferase, luminescence, 20 h; Potency, µM (top dose mostly 53.6 µM), for the others: top-dose activity, negative = inhibition, hits mostly inhibitors; hit rate 3.5% among 310,000; AID 2546, 2010;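 also: Gal4-VP16 expression switched on by copper sulfate through the metallothionein promoter; % is scaled to controls: 0 for no effect and ±100 for the full control effect; nearly all actives have a fitted effect of over 50% in size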
Mito fusion yeast: qHTS Assay for Small Molecule Inhibitors of Mitochondrial Division or Activators of Mitochondrial Fusion | S. cerevisiae fusion-defective mutant growth rescue, CellTiterGlo 48 h | Potency, µM (titrated, usually from 46.1 µM), inactives show at the highest dose growth rescue (activation), hits mostly activators | hit rate 0.23% among 320,000 | AID 485298, 2010; also: % of control where 0% means no effect; nearly all actives have a fitted effect of over 45% in size
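Luminescent cell viability in 1536-well qHTS format served as the measure of rescued growth in ts fusion-mutant S. cerevisiae cultured on non-fermentable YPEG for 48 hours at 37C.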
Integrin act MD: qHTS for Activators of Integrin-Mediated Alleviation for Muscular Dystrophy | alpha7betagal myoblasts, beta-gal FDG fluorescence, 48 h | hit rate 0.064% among 350,000 | AID 624291, 2012 | Potency, µM (titrated, usually from 38.3 µM), inactives show at the highest dose activation, actives largely listed as activators;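 also: 100% = response of the positive control SU9516; nearly all actives have a fitted effect of over 60% in size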
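alpha7betagal+/- myoblasts (passage 13, 250/well) treated 48 h at 37C with compounds at 1:260 dilution of DMSO stock. Lysed, then beta-galactosidase activity read as FDG fluorescence (ex 480/em 540) after 30 min, with pre-read for autofluorescence.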
uPA surface inh: qHTS for Inhibitors of Cell Surface uPA Generation; cell surface uPA generation assay, qHTS; Potency, µM (top dose mostly 38.3 µM), for inactives: at the top dose activity change, negative = inhibition, hits mostly inhibitors; hit rate 0.31% among 330,000; AID 540303, 2011; active = well fitted inhibition curve with a large enough effect; inconclusive = small, poorly fitted or top-dose-only effect; inactive = no such curve, though single readings can be large or run the other way; tested in mouse RAW 264.7 cells; also: % is scaled to controls: 0 for no effect and ±100 for the full control effect; nearly all actives have a fitted effect of over 55% in size
The depositor's hits bear a star; ! = not active in a repeat; [ ] = dose if it differs, or a comment. Unless noted, calls follow the shape of the dose curve; as a rule, active = well fitted curve in the direction sought with a large enough effect; inconclusive = small, poorly fitted or top-dose-only effect, or another doubt; inactive = no such curve, though single readings can be large; an effect the other way counts as inactive or inconclusive. Potency is read from the fitted curve at half-maximal effect.

For O=C1CC(c2ccc(Cl)c([N+](=O)[O-])c2)c2ccc3ccccc3c2N1 (centres undefined) the results were RORgamma inh inconclusive, Chronic BCR inh inconclusive, Gal4-VP16 FLuc -3%, Mito fusion yeast 13µM*, Integrin act MD -38% and uPA surface inh -3%.
`S=C(Nc1ccc2nc(-c3ccccn3)c(-c3ccccn3)nc2c1)N1CCOCC1` gave RORgamma inh -27%, Chronic BCR inh inconclusive, Gal4-VP16 FLuc -6%, Mito fusion yeast -3%, Integrin act MD -5% and uPA surface inh 0%.
`CCNC(=S)Nc1ccc(OCC)cc1` gave RORgamma inh 13µM*, Chronic BCR inh -1%, Gal4-VP16 FLuc inconclusive, Mito fusion yeast -10%, Integrin act MD -2% and uPA surface inh 6%.
COc1ccc(OC)c(N=c2ssnc2Cl)c1 was read as RORgamma inh 18µM*, Chronic BCR inh 5%, Gal4-VP16 FLuc inconclusive, Mito fusion yeast 1%, Integrin act MD -16% and uPA surface inh 4%.
For O=C(Nc1ccc(Cl)cc1N1CCOCC1)C1CCCO1 (centres undefined) the results were Chronic BCR inh 0%, Mito fusion yeast 0%, Integrin act MD 9% and uPA surface inh -7%.
For Cc1ccc(-c2ocnc2C(=O)N2CCOCC2)cc1 the results were RORgamma inh 13%, Chronic BCR inh -5%, Gal4-VP16 FLuc -4%, Mito fusion yeast -5%, Integrin act MD -5% and uPA surface inh -1%.
COc1cc(C(=O)Nc2nnc(C)s2)cc(OC)c1OC was read as RORgamma inh 7.1µM*, Chronic BCR inh -8%, Gal4-VP16 FLuc 6%, Mito fusion yeast 3%, Integrin act MD 4% and uPA surface inh 32%.
Screening CCN1c2ccccc2-c2nc3ccccc3n2C1c1ccccn1 (centres undefined) returned RORgamma inh 8.9µM*, Chronic BCR inh inconclusive, Gal4-VP16 FLuc -11%, Mito fusion yeast -15%, Integrin act MD 33% and uPA surface inh 3%.
Screening Oc1ccc(/C=N/n2c(-c3ccccc3)n[nH]c2=S)cc1 returned RORgamma inh inconclusive, Chronic BCR inh 2%, Gal4-VP16 FLuc -9%, Mito fusion yeast 0%, Integrin act MD -4% and uPA surface inh -3%.
For Cn1c(SCC(=O)c2ccccc2)nnc1-c1ccncc1 the results were RORgamma inh 10%, Chronic BCR inh -5%, Gal4-VP16 FLuc 25%, Mito fusion yeast -2%, Integrin act MD 14% and uPA surface inh -16%.
Screening S=C(NCCCNC(=S)Nc1ccccc1)Nc1ccccc1 returned RORgamma inh inconclusive, Chronic BCR inh 5%, Gal4-VP16 FLuc 5%, Mito fusion yeast 0%, Integrin act MD -25% and uPA surface inh -4%.
`COc1ccc(-c2cc(-c3ccc(OC)c(OC)c3)n[nH]2)c(O)c1` gave RORgamma inh 4µM*, Chronic BCR inh inconclusive, Gal4-VP16 FLuc inconclusive, Mito fusion yeast -5%, Integrin act MD 16% and uPA surface inh 0%.
`Cc1cc(C)nc(-n2nc(C)c3c(C)c(C)c(C)nc32)n1` gave RORgamma inh 10µM*, Chronic BCR inh -11%, Gal4-VP16 FLuc -6% and Mito fusion yeast -1%.
`Cn1ccnc1-c1nc2ccccc2[nH]c1=O` gave RORgamma inh 3.5µM*, Chronic BCR inh -4%, Gal4-VP16 FLuc 3.5µM*, Mito fusion yeast 2%, Integrin act MD 13% and uPA surface inh -32%.
For NC1=NCCCC1 the results were RORgamma inh -5% and Gal4-VP16 FLuc 3%.
For CCn1c2ccccc2c2cc(Nc3cc(C)nc4ncnn34)ccc21 the results were RORgamma inh 20µM*, Chronic BCR inh inconclusive, Gal4-VP16 FLuc inconclusive, Mito fusion yeast 16µM*, Integrin act MD -16% and uPA surface inh inconclusive.
COc1ccc(OCc2cc(C(=O)NC(C)Cc3cnccn3)no2)c(Cl)c1 (centres undefined) was read as RORgamma inh 34%, Chronic BCR inh -9%, Gal4-VP16 FLuc inconclusive, Mito fusion yeast 4%, Integrin act MD 30% and uPA surface inh inconclusive.
`N#C/C(=C/c1ccc(-c2ccccc2)o1)c1nc(-c2cccs2)cs1` gave RORgamma inh inconclusive, Chronic BCR inh 5%, Gal4-VP16 FLuc 0.1µM*, Mito fusion yeast 14%, Integrin act MD -23% and uPA surface inh -2%.
`S=c1nc(-c2ccccc2)[nH]n1-c1ccccc1` gave RORgamma inh 7.9µM*, Chronic BCR inh -4%, Gal4-VP16 FLuc 11µM*, Mito fusion yeast -17% and Integrin act MD 31%.
Cc1ccc2c(c1)C(=O)C(=O)N2Cc1ccc(C(F)(F)F)cc1 was read as Chronic BCR inh inconclusive, Integrin act MD -33% and uPA surface inh 3.5µM*.
For Cc1ccccc1-n1c(-c2ccoc2C)n[nH]c1=S the results were RORgamma inh 10µM*, Chronic BCR inh -1%, Gal4-VP16 FLuc inconclusive, Mito fusion yeast -4%, Integrin act MD 27% and uPA surface inh 9%.
For CCCCCCCCCCCCCCCCOCC(CO)OC (centres undefined) the results were RORgamma inh 21% and Gal4-VP16 FLuc -16%.
`COc1ccc(-n2nc3c(c2NC(=O)C2CC(=O)N(c4ccccc4)C2)CS(=O)(=O)C3)cc1` (centres undefined) gave RORgamma inh 21%, Chronic BCR inh -3%, Gal4-VP16 FLuc 3%, Mito fusion yeast -2%, Integrin act MD 14% and uPA surface inh 3%.
Screening COc1cc(NC(=S)Nc2ncccc2C)cc(OC)c1OC returned RORgamma inh 13µM*, Chronic BCR inh 1%, Gal4-VP16 FLuc -5%[10 µM], Mito fusion yeast 0%, Integrin act MD inconclusive and uPA surface inh 7%.
`CC(Cc1cccs1)NC(=O)c1cccs1` (centres undefined) gave RORgamma inh 0%, Chronic BCR inh 1%, Gal4-VP16 FLuc 2%, Mito fusion yeast 5%, Integrin act MD 1% and uPA surface inh 0%.
For CCOC(=O)c1c(NC(=O)C2=C(C)NC(=S)NC2c2ccccc2C(F)(F)F)sc(C)c1C (centres undefined) the results were RORgamma inh inconclusive, Chronic BCR inh inconclusive, Gal4-VP16 FLuc 3.5µM*, Mito fusion yeast 24%, Integrin act MD 5% and uPA surface inh 2%.
Screening C[C@@H]1CN([C@H](C)CO)C(=O)c2cc(Br)cnc2O[C@H]1CN(C)C(=O)Nc1ccccc1F returned Integrin act MD 28%.
